Measurements as given in PubChem BioAssay AID1159580 (chemical genetic matrix, 2015).
About 2,000 (36%) of roughly 5,500 compounds were called active. Another 18% or so got no clear call; they are omitted. Cut-off read from the data, not from the text of the source: active = normalized growth mostly below about 0.91 (no sharp cut-off); inconclusive = no clear call, values can overlap the other calls; inactive = mostly above about 0.92. Some of the results follow.

Assay: chemical genetic growth profiling, strain panel (AID 1159580);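 note: tested at 20 µM; growth read once vehicle control cultures reached saturation at 30 °C; 1 = growth at the plate median or of vehicle wells; lower values mean less growth of the strain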
Conditions: S. cerevisiae deletion strains, growth OD

Measured: normalized growth

COc1ccc(C(CC(=O)c2ccccc2)Sc2ccccc2N)cc1OC (stereo unspecified)
inactive: locus YAR019C, strain CDC15, active compounds read low 0.977 | locus YBL105C, strain PKC1, active compounds read low 0.971 | locus YBR135W, strain CKS1, active compounds read low 0.98 | locus YBR136W, strain MEC1, active compounds read low 0.972 | locus YBR160W, strain CDC28, active compounds read low 0.98 | locus YDL017W, strain CDC7, active compounds read low 0.972 | locus YDL028C, strain MPS1, active compounds read low 0.979 | locus YDL101C, strain DUN1, active compounds read low 0.976 | locus YDL108W, strain KIN28, active compounds read low 0.974 | locus YDL132W, strain cdc53, active compounds read low 0.987 | locus YDL214C, strain PRR2, active compounds read low 0.948 | locus YDR052C, strain DBF4, active compounds read low 0.974 | locus YDR054C, strain cdc34, active compounds read low 0.971 | locus YDR226W, strain ADK1, active compounds read low 0.979 | locus YDR477W, strain SNF1, active compounds read low 0.958 | locus YER123W, strain YCK3, active compounds read low 0.935 | locus YER133W, strain GLC7, active compounds read low 0.954 | locus YFL009W, strain cdc4, active compounds read low 0.981 | locus YFL029C, strain CAK1, active compounds read low 0.966 | locus YFR003C, strain YPI1, active compounds read low 0.972 | locus YFR019W, strain FAB1, active compounds read low 0.963 | locus YFR028C, strain CDC14, active compounds read low 0.967 | locus YGR040W, strain KSS1, active compounds read low 0.946 | locus YGR052W, strain FMP48, active compounds read low 1.02 | locus YGR092W, strain DBF2, active compounds read low 0.959 | locus YHR030C, strain SLT2, active compounds read low 0.921 | locus YHR079C, strain IRE1, active compounds read low 0.95 | locus YHR082C, strain KSP1, active compounds read low 0.985 | locus YHR205W, strain SCH9, active compounds read low 0.935 | locus YIL147C, strain SLN1, active compounds read low 0.965 | locus YJL095W, strain BCK1, active compounds read low 0.947 | locus YJL128C, strain PBS2, active compounds read low 0.944 | locus YJL157C, strain FAR1, active compounds read low 0.965 | locus YJR016C, strain ILV3, active compounds read low 0.985 | locus YJR066W, strain TOR1 (second series), active compounds read low 1 | locus YJR066W, strain TOR1, active compounds read low 0.955 | locus YKL048C, strain ELM1, active compounds read low 0.977 | locus YKL067W, strain YNK1, active compounds read low 0.946 | locus YKL101W, strain HSL1, active compounds read low 0.927 | locus YKL193C, strain SDS22, active compounds read low 0.979 | locus YKL203C, strain TOR2, active compounds read low 0.99 | locus YLR113W, strain HOG1, active compounds read low 0.898 | locus YLR133W, strain CKI1, active compounds read low 0.952 | locus YLR403W, strain SFP1, active compounds read low 0.934 | locus YML070W, strain DAK1, active compounds read low 0.941 | locus YMR001C, strain CDC5, active compounds read low 0.965 | locus YMR205C, strain PFK2 (second series), active compounds read low 0.958 | locus YMR277W, strain FCP1, active compounds read low 0.983 | locus YNL006W, strain LST8, active compounds read low 0.984 | locus YNL020C, strain ARK1, active compounds read low 0.961 | locus YNL161W, strain CBK1, active compounds read low 0.978 | locus YNL183C, strain NPR1, active compounds read low 0.966 | locus YNL207W, strain RIO2, active compounds read low 0.975 | locus YNL222W, strain SSU72, active compounds read low 0.979 | locus YNL307C, strain MCK1 (second series), active compounds read low 0.974 | locus YOL078W, strain AVO1, active compounds read low 0.98 | locus YOL136C, strain PFK27, active compounds read low 0.955 | locus YOR061W, strain CKA2, active compounds read low 0.934 | locus YOR119C, strain RIO1, active compounds read low 0.962 | locus YOR231W, strain MKK1, active compounds read low 0.937 | locus YOR329C, strain SCD5, active compounds read low 0.971 | locus YPL031C, strain PHO85, active compounds read low 0.957 | locus YPL153C, strain RAD53, active compounds read low 0.978 | locus YPL204W, strain HRR25, active compounds read low 0.993 | locus YPL209C, strain IPL1, active compounds read low 0.984 | locus YPL256C, strain CLN2, active compounds read low 0.899 | locus YPR025C, strain CCL1, active compounds read low 0.976 | locus YPR106W, strain ISR1, active compounds read low 0.967 | locus YPR111W, strain DBF20, active compounds read low 0.979 | strain NNK1, active compounds read low 0.968 | strain TSCII, active compounds read low 0.973
